This assay deals with Polyunsaturated fatty acid lipoxygenase ALOX15 (Homo sapiens) (UniProt P16050). The assay is described as follows: Counterscreen qHTS for inhibitors of human arachidonate 12S-lipoxygenase (ALOX12): ALOX15 Assay. The following applies: purified ALOX15 enzyme activity; series mostly up to 110 µM. Summed up: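 Xylenol orange–ferric complex formation, read as the 573 nm to 405 nm absorbance ratio, tracks product from 50 uM arachidonic acid turned over for 30 min at RT. Enzyme is 40 nM ALOX15, pH 7.5 HEPES buffer, compound-preincubated 15 min.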
(In general: Counterscreens check selectivity or assay interference.)

Data on 114 compounds can be found in PubChem BioAssay AID1671192 (National Center for Advancing Translational Sciences (NCATS), 2021).

Inconclusive results are not listed. Active and inactive are the calls of the source. Calls come from the whole dose curve; as a rule, active = well fitted curve in the direction sought with a large enough effect; inconclusive = small, poorly fitted or top-dose-only effect, or another doubt; inactive = no such curve, though single readings can be large or run the other way.

Sequence of Polyunsaturated fatty acid lipoxygenase ALOX15 (Homo sapiens) (P16050 whole entry, looked up): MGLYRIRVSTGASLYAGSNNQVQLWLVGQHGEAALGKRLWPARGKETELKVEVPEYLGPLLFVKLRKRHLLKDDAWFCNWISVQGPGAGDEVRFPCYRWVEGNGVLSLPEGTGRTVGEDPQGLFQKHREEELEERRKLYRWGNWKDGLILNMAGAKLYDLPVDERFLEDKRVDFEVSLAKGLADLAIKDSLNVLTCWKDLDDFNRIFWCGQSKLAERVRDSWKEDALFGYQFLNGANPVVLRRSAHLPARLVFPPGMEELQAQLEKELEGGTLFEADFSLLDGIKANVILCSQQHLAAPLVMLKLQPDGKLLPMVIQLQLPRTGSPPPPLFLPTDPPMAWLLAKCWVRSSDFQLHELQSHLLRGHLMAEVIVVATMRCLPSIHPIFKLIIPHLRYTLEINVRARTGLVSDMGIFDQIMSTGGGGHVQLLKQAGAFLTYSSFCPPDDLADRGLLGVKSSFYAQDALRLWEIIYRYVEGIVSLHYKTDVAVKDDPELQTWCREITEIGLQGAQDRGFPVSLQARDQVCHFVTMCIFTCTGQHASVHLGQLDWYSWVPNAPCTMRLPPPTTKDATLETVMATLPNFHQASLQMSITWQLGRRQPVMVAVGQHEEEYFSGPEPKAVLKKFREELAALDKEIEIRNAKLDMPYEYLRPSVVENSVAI

As to `CC(=O)N1CCn2cc(C(=O)N3CCOCC3)nc2C1`, the call was inactive. Under `NCc1cccc(-c2cc(C(F)(F)F)ccc2Cl)c1` stands “inactive”; under `CN(C)c1ccc(CN2CCn3c(nn(-c4ccc(Cl)cc4)c3=O)C2)cc1`, “inactive”. `COc1ccccc1C(=O)N1CCc2nc(C3CC3)nc(-c3ccc(Cl)cc3)c2C1`: the outcome was inactive. As to `O=C1NCc2ccccc2CC12CCN(Cc1cccc3ccccc13)C2` (centres undefined), the compound was called inactive. Regarding `O=C1NCc2ccccc2CC12CCN(Cc1cccc(C(F)(F)F)c1)C2` (centres undefined), the compound was called inactive. Under `CN1CC(=O)N(C2CCNCC2)Cc2c1ncnc2N1CCCC1CO` (centres undefined) stands “inactive”; under `O=C(c1ccc(Cl)cc1)N1CC2(CCCN(Cc3ccc(Cl)cc3)C2)Cc2ccccc21` (centres undefined), “inactive”. Consider `COc1cccc(N2C(=O)NC(=NC3CCCC3)C23CCN(CC2CC2)C3)c1` (centres undefined), for which the compound was called inactive. In the case of `O=[S+]([O-])(c1ccc(Br)cc1)c1nnn2c1nc(NCc1ccc(F)cc1)c1ccccc12`, the compound was classed as inactive. Under `NCC(=O)N1Cc2ccccc2CC12CCCN(C(=O)c1ccccc1)C2` (centres undefined) stands “inactive”; under `CNC1CCOc2ccccc21` (centres undefined), “inactive”; under `CNCc1ccc(N2CCCC2)cc1`, “inactive”. Under `O=C(N1CCOCC1)N1CCn2c(nnc2-c2cncc(Br)c2)C1` stands “inactive”; under `O=C(c1ccc(Cl)cc1)N1CC2(CCN(Cc3ccc(Cl)cc3)C2)Cc2ccccc21` (centres undefined), “inactive”; under `Cc1ccc(CN2CCC3(Cc4ccccc4CNC3=O)C2)cc1C` (centres undefined), “inactive”. As for `COc1ccc(CNc2ncnc3c2CN(C2CCCNCC2)C(=O)CN3C)cc1` (centres undefined), the call was inactive. As to `O=C1NCc2ccccc2CC12CCN(Cc1ccccc1Br)C2` (centres undefined), the outcome was inactive. As for `CCCCCNc1ncnc2c1CN(C1CCNCC1)C(=O)CN2C`, the call was inactive. Turning to `C[S+](=O)([O-])N1Cc2ccccc2CC2(CCCCN2CC2CCNCC2)C1` (centres undefined), the outcome was inactive. Under `O=C1Nc2ccccc2C12CCN(Cc1ccccc1)C2` (centres undefined) stands “inactive”; under `O=[S+]([O-])(c1ccccc1)N1CC(Oc2ccc3c(c2)OCO3)C1`, “inactive”. With `COc1ccc(CN2CCCC23Cc2ccccc2CNC3=O)cc1OC` (centres undefined), the outcome was inactive. Next, `CC(C)(C)OC(=O)N1CC(Nc2ccc(O)cc2)C1`: “inactive”. Next, `COc1ccc(N2CC3CCC(C2)N3[S+](C)(=O)[O-])cc1`: “inactive”; `Cc1noc(C)c1C(=O)N1CCN(c2ccc(Cl)nn2)C(=O)C1`: “inactive”; `CS(=O)(=O)N1CCC2(CC1)CN(Cc1ccc(O)cc1)Cc1ccccc1O2`: “inactive”. Next, `CCCC(=O)N1Cc2ccccc2CC2(CCN(Cc3ccccc3)CC2)C1`: “inactive”; `Cc1cc(C(=O)NC2CCNCC2)c2c(C3CCNCC3)noc2n1`: “inactive”; `CSc1ccc(-c2ccccc2C=O)cc1`: “inactive”.

For the compound `FC(F)(F)c1ccc(CN2CCCC3(CC(c4cccc(C(F)(F)F)c4)=NO3)C2)cc1` (centres undefined), the compound was classed as inactive. Next, `Cc1cccc(CN2CCCC23Cc2ccccc2CNC3=O)c1` (centres undefined): “inactive”.

With `Cc1noc(C)c1C(=O)N1Cc2ccccc2CC2(CCN(CC3CCNCC3)C2)C1` (centres undefined), the outcome was inactive. For the compound `COCCNc1nc2c([S+](=O)([O-])c3cc(OC)ccc3OC)nnn2c2ccccc12`, the outcome was inactive.

For the compound `CN1CC(=O)N(C2CCCNCC2)Cc2c(NCCO)ncnc21` (centres undefined), the outcome was inactive. As for `CCOCCCNc1ncnc2c1CN(C1CCCNC1)C(=O)CN2C` (centres undefined), the outcome was inactive. Under `CCN1CCCC2(Cc3ccccc3CN(C(=O)c3ccccc3)C2)C1` (centres undefined) stands “inactive”; under `COC(=O)CNC(=O)C1CCc2nnc(CNC(=O)c3cccnc3)n21` (centres undefined), “inactive”. Next, `O=C1NCc2ccccc2CC12CCCN2CC1=CCCCC1` (centres undefined): “inactive”; `O=Cc1ccc(-c2cccc(O)c2)cc1`: “inactive”. Consider `O=C1c2ccccc2CN1C1CCN(Cc2ccsc2)CC1`, for which the result was inactive.

In the case of `N#Cc1cccnc1-c1cccc(C(=O)O)c1`, the result was inactive. Turning to `Fc1ccc(CN2CC(Oc3ccc4c(c3)OCO4)C2)cc1`, the outcome was inactive. Next, `O=C(C1CCCC1)N1Cc2ccccc2CC2(CCN(Cc3cccnc3)C2)C1` (centres undefined): “inactive”; `C[S+](=O)([O-])N1CC2(CCN(Cc3ccc(Cl)cc3)C2)Cc2ccccc21` (centres undefined): “inactive”. Under `CN1CC(=O)N(C2CCCNC2)Cc2c(NCCc3ccccc3F)ncnc21` (centres undefined) stands “inactive”; under `CC(CCc1ccccc1)Nc1ncnc2c1CN(C1CCNC1)C(=O)CN2C` (centres undefined), “inactive”. For the compound `CCN1CCC2(Cc3ccccc3CN(C(=O)Cc3ccccc3)C2)C1` (centres undefined), the compound was called inactive. For the compound `O=C1NCc2ccccc2CC12CCN(Cc1c(F)cccc1Cl)CC2`, the compound was called inactive. As to `CCCN1CCC2(Cc3ccccc3CN(C(=O)Cc3ccc(O)cc3)C2)C1` (centres undefined), the outcome was inactive.

For `CCOc1ccccc1CN1CCCCC12Cc1ccccc1CNC2=O` (centres undefined), the compound was classed as inactive. With `CCCC(=O)N1Cc2ccccc2CC2(CCN(Cc3ccc(O)cc3)C2)C1` (centres undefined), the outcome was inactive. As to `N#Cc1cccnc1-c1ccc(C(=O)O)cc1`, the outcome was inactive. On to `COc1ccc2c(c1)CCCN2C1CNC1`, for which the compound was classed as inactive. Next, `O=C1NCc2ccccc2CC12CCN(Cc1ccccc1F)C2` (centres undefined): “inactive”; `CNC1CCCc2ccccc21` (centres undefined): “inactive”; `NCc1cccc(-c2ccc(F)cc2F)c1`: “inactive”. Under `CC(=O)N1CCC2(CC1)CN(C(=O)Cc1csc(N)n1)Cc1ccccc1O2` stands “inactive”. Next, `Cc1ccc(-c2ccccc2CN)c(C)c1`: “inactive”; `COc1ccc(-c2cc(C(=O)NC3CCNCC3)c3c(C4CCCN4)noc3n2)cc1` (centres undefined): “inactive”; `CCC(=O)N1Cc2ccccc2CC2(CCN(CC3CCNC3)C2)C1` (centres undefined): “inactive”. Take `O=Cc1cccc(-c2cncc(C(=O)O)c2)c1`: the result was inactive.

Regarding `CN1CC(=O)N(C2CCCNC2)Cc2c1ncnc2N1CCSCC1` (centres undefined), the call was inactive. For `O=C(c1cc(C2CC2)nc2onc(C3CCNCC3)c12)N1CCCCC1`, the compound was called inactive. Next, `COc1ccc(OC)c([S+](=O)([O-])c2nnn3c2nc(NCc2ccc(F)cc2)c2ccccc23)c1`: “inactive”; `O=C1NCc2ccccc2CC12CCCN2Cc1cccc(OC(F)(F)F)c1` (centres undefined): “inactive”; `c1ccc2c(c1)COC1(CCNC1)CN2CC1CCCC1` (centres undefined): “inactive”.

Regarding `CN1CC(=O)N(C2CCCNCC2)Cc2c1ncnc2N1CCCC(CO)C1` (centres undefined), the call was inactive. Next, `O=[S+]([O-])(c1ccncc1)c1nnn2c1nc(NCc1ccc(F)cc1)c1ccccc12`: “inactive”.

`Fc1ccc(CN2CCn3c(nnc3C3CCCNC3)C2)cc1` (centres undefined): the compound was called inactive. Next, `CN1CC(=O)N(C2CCCNC2)Cc2c(NCCO)ncnc21` (centres undefined): “inactive”. Next, `Cc1ccc(CN2CCC3(Cc4ccccc4CNC3=O)C2)cc1` (centres undefined): “inactive”; `O=C1NCc2ccccc2CC12CCN(CCCc1ccccc1)CC2`: “inactive”; `O=Cc1ccccc1-c1ccc(O)cc1`: “inactive”.

Consider `COc1ccc(CC(=O)N2Cc3ccccc3CC23CCCN([S+](C)(=O)[O-])C3)cc1` (centres undefined), for which the compound was called inactive. Consider `CNCc1ccc(F)cc1`, for which the compound was called inactive. As for `Cc1cc(C(=O)NC2CCCC2)c2c(C3CCNCC3)noc2n1`, the compound was called inactive.

On to `Cc1noc(C)c1C(=O)N1Cc2ccccc2CC2(CCCN(CC3CCNC3)C2)C1` (centres undefined), for which the result was inactive. With `COc1cc(CN2CCC3(Cc4ccccc4CNC3=O)C2)cc(OC)c1` (centres undefined), the outcome was inactive. As to `CCC(=O)N1Cc2ccccc2CC2(CCCN(CC3CCNC3)C2)C1` (centres undefined), the result was inactive.

As to `O=C1NCc2ccccc2CC12CCN(Cc1cnc3ccccc3c1)C2` (centres undefined), the result was inactive.

On to `COc1ccc(C(=O)N2CCc3nc(C4CC4)nc(-c4ccc(Cl)cc4)c3C2)cc1`, for which the outcome was inactive. In the case of `Cc1cccc(N2Cc3c(NCCCOC(C)C)ncnc3N(C)CC2=O)c1`, the compound was called inactive. As for `CN(C)CCCC(=O)N1Cc2ccccc2CC2(CCCCN2CC2CCNCC2)C1` (centres undefined), the result was inactive. Next, `O=C1NCc2ccccc2CC12CCCN(CCCc1ccccc1)C2` (centres undefined): “inactive”; `COc1ccc(OC2CN(Cc3ccc(F)cc3)C2)cc1`: “inactive”. In the case of `CN(C)c1ccc(CN2CCn3c(nnc3C3CCNCC3)C2)cc1`, the compound was called inactive.

In the case of `COCCCNc1nc2c(S(=O)(=O)c3c(C)cc(C)cc3C)nnn2c2ccccc12`, the compound was classed as inactive. Next, `CN1CC(=O)N(C2CCCNCC2)Cc2c(NCCCO)ncnc21` (centres undefined): “inactive”; `Cc1ccc(-c2cccc(CN)c2)cc1Cl`: “inactive”; `Cc1cc(C(=O)N2CCC(F)CC2)c2c(C3CCCN3)noc2n1` (centres undefined): “inactive”.

Turning to `CCc1nc2c(c(-c3ccc(OC)cc3)n1)CCN(Cc1cccc3ccccc13)CC2`, the compound was classed as inactive. Take `Fc1ccc(OC2CN(Cc3ccc(C(F)(F)F)cc3)C2)cc1F`: the compound was called inactive.

Consider `Cn1nc(C2CCNC2)c2c(C(=O)NCc3ccncc3)cc(C3CC3)nc21` (centres undefined), for which the compound was called inactive. Next, `COc1ccc(-c2cc(C(=O)NCC(C)C)c3c(C)nn(-c4ccccc4)c3n2)cc1`: “inactive”; `O=C1Nc2ccccc2CC12CN(Cc1c[nH]c3ccccc13)C2`: “inactive”. Next, `CCc1nc2c(c(-c3ccc(OC)cc3)n1)CCN(Cc1ccc(OC)cc1)CC2`: “inactive”; `O=C1NCc2ccccc2CC12CCN(Cc1cc(O)cc(O)c1)C2` (centres undefined): “inactive”.

In the case of `CCc1ccc(CN2CCCC3(Cc4ccccc4CNC3=O)C2)s1` (centres undefined), the outcome was inactive. As for `Cc1ccc(C(=O)N2CCCC3(CC(c4cccnc4)=NO3)C2)cc1` (centres undefined), the result was inactive. For `CN(C)CCC(=O)N1Cc2ccccc2CC2(CCCCN2CC2CCOCC2)C1` (centres undefined), the call was inactive. For `O=C(c1ccc(C(F)(F)F)cc1)N1CCn2c(nnc2C2CCCNC2)C1` (centres undefined), the outcome was inactive. Under `COc1ccc(CN2CCCCC23Cc2ccccc2CNC3=O)c(OC)c1` (centres undefined) stands “inactive”; under `Cn1nc(C2CCCN2)c2c(C(=O)NCc3cccs3)cc(C3CC3)nc21` (centres undefined), “inactive”; under `COc1ccc(C(=O)N2CC(Oc3ccc4c(c3)OCO4)C2)cc1`, “inactive”. Consider `CNCc1ccccc1Cl`, for which the compound was called inactive. Next, `CN1CCCC2(Cc3ccccc3CN(C(=O)c3ccc(Cl)cc3)C2)C1` (centres undefined): “inactive”. As for `C[C@H](C(=O)N1Cc2ccccc2CC2(CCN(C)C2)C1)c1ccccc1` (some centres undefined), the compound was classed as inactive. Next, `CN1CC(=O)N(C2CCCNCC2)Cc2c1ncnc2N1CCCC(O)C1` (centres undefined): “inactive”.

As to `CN1CC(=O)N(C2CCCNCC2)Cc2c(NCc3cccs3)ncnc21` (centres undefined), the result was inactive.

For the compound `CC(=O)Nc1ccc(C(=O)N2C3CCC2CN(C(C)C)C3)cc1`, the outcome was inactive. Next, `CCN1CCCCC12Cc1ccccc1CN(C(=O)C1CCN(C)CC1)C2` (centres undefined): “inactive”; `O=C1NCc2ccccc2CC12CCCN2Cc1ccc(Br)cc1` (centres undefined): “inactive”.

As to `CC(C)c1nc2c(c(-c3ccc(Cl)cc3)n1)CCN(CC1CCCCC1)CC2`, the call was inactive.
